From PubChem BioAssay (Tox21)
Inconclusive results are not listed. Active and inactive are the calls of the source. Unless noted, the call rests on the fitted dose curve; in most records, active means well fitted curve in the direction sought with a large enough effect in the repeat runs; inconclusive means weak or mixed curves; inactive means no such curve, though single readings can be large; an effect the other way counts as inactive or inconclusive.

Tests used:
[1] = qHTS assay to test for compound auto fluorescence at 535 nm (green) in HEK293 cells (AID 720680)
[2] = qHTS assay to test for compound auto fluorescence at 460 nm (blue) in HEK293 cell free culture (AID 720681)
In short: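 Test compounds were pinned into cell-free culture medium (DMEM with 10% FBS) and fluorescence was read directly at Ex/Em 405/460 nm. Signals were expressed as fluorescence equivalents of triamterene, with DMSO vehicle as control.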

[3] = qHTS assay to test for compound auto fluorescence at 535 nm (green) in HEK293 cell free culture (AID 720682)
In short: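 Intrinsic compound fluorescence is measured in culture medium containing 10% FBS, with excitation at 485 nm and detection at 535 nm, referenced to fluorescein.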

[4] = qHTS assay to test for compound auto fluorescence at 590 nm (red) in HEK293 cell free culture (AID 720683)
In short: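 Tox21 10K library compounds were pinned into cell-free DMEM with 10% FBS and fluorescence was read at excitation 540 nm. Activity is expressed as Rose Bengal sodium equivalency.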

[5] = qHTS assay to test for compound auto fluorescence at 590 nm (red) in HepG2 cell free culture (AID 720684)
In short: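 Readout: intrinsic compound fluorescence at 590 nm emission after 540 nm excitation, scaled to Rose Bengal sodium. Matrix was cell-free MEM with 10% FBS; DMSO vehicle wells served as control.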

[6] = qHTS assay to test for compound auto fluorescence at 460 nm (blue) in HepG2 cell free culture (AID 720685)
In short: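 Cell-free plates of MEM plus 10% FBS received 23 nL compound or DMSO vehicle; blue-channel (405/460 nm) intensity scored against triamterene as reference fluorophore.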

[7] = qHTS assay to test for compound auto fluorescence at 535 nm (green) in HepG2 cell free culture (AID 720686)
[8] = qHTS assay to test for compound auto fluorescence at 460 nm (blue) in HepG2 cells (AID 720687)
In short: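 Cells (2,000/well in MEM with 10% FBS) attached overnight at 37 C, then were exposed to compound or DMSO for 1 hr at 37 C, 5% CO2. Fluorescence read at Ex/Em 405/460 nm, expressed as triamterene-equivalent signal.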

[9] = qHTS assay to identify small molecule antagonists of the glucocorticoid receptor (GR) signaling pathway - cell viability counter screen (AID 720693); further: nearly all actives have a fitted effect of over 55% in size
[10] = qHTS assay for identifying genotoxic compounds that show differential cytotoxicity against isogenic chicken DT40 cell lines with known DNA damage response pathways - wild type cell line (AID 743012); further: nearly all actives have a fitted effect of over 60% in size; further: potency means the concentration at half of the fitted maximal effect
In short: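 Viability by ATP luminescence (CellTiter-Glo, 30 min RT) after 40 h compound treatment at 37 C/5% CO2, using 300 parental DNA repair-proficient DT40 cells per well.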

[11] = qHTS assay for identifying genotoxic compounds that show differential cytotoxicity against isogenic chicken DT40 cell lines with known DNA damage response pathways - Rev3 mutant cell line (AID 743014); further: nearly all actives have a fitted effect of over 55% in size; further: potency means the concentration at half of the fitted maximal effect
[12] = qHTS assay for identifying genotoxic compounds that show differential cytotoxicity against isogenic chicken DT40 cell lines with known DNA damage response pathways - Rad54/Ku70 mutant cell line (AID 743015); further: nearly all actives have a fitted effect of over 60% in size; further: potency means the concentration at half of the fitted maximal effect
[13] = qHTS assay to identify small molecule antagonists of the androgen receptor (AR) signaling pathway - cell viability counter screen (AID 743033; further: nearly all actives have a fitted effect of over 45% in size)
[14] = qHTS assay to identify small molecule antagonists of the androgen receptor (AR) signaling pathway using the MDA cell line - cell viability counter screen (AID 743041; further: nearly all actives have a fitted effect of over 45% in size)
In short: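 qHTS viability read-out; MDA-kb2 AR-luc; R1881-stimulated; 16 h exposure at 37C, 0% CO2; CellTiter-Fluor, 30 min; fluorescence intensity.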

[15] = molecular target: Glucocorticoid receptor (Homo sapiens) (UniProt P04150); experiment: qHTS assay to identify small molecule antagonists of the glucocorticoid receptor (GR) signaling pathway (AID 720692; active means well fitted inhibition curve with a large enough effect in the signal ratio in the repeat runs, not every such curve was filed as active; the % refers to the signal ratio)
In short: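 Inhibition of dexamethasone-driven (5 nM final) beta-lactamase expression was measured in GRE-reporter HeLa cells over 18 h at 37C. Fluorescence was read after 2 h with the B/G FRET substrate at room temperature.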

[16] = molecular target: Glucocorticoid receptor (Homo sapiens) (UniProt P04150); experiment: qHTS assay to identify small molecule agonists of the glucocorticoid receptor (GR) signaling pathway (AID 720691; active means well fitted activation curve with a large enough effect in the signal ratio in the repeat runs, not every such curve was filed as active; the % refers to the signal ratio)
In short: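 Agonist-mode qHTS in HeLa cells stably expressing a glucocorticoid-response-element beta-lactamase reporter. Fluorescence intensity read with FRET substrate (2 h, room temperature) after 18 h compound treatment at 37 C.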

[17] = molecular target: Androgen receptor (Homo sapiens) (UniProt P10275); experiment: qHTS assay to identify small molecule antagonists of the androgen receptor (AR) signaling pathway (AID 743035; active means well fitted inhibition curve with a large enough effect in the signal ratio in the repeat runs, not every such curve was filed as active; the % refers to the signal ratio)
In short: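 Antagonist mode: AR-bla HEK293 cells co-treated with test compounds and agonist R1881 for 16 h at 37C, 5% CO2. Beta-lactamase activity read as FRET fluorescence after 2 h room-temperature substrate loading.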

[18] = molecular target: Androgen receptor (Homo sapiens) (UniProt P10275); experiment: qHTS assay to identify small molecule agonists of the androgen receptor (AR) signaling pathway (AID 743036; active means well fitted activation curve with a large enough effect in the signal ratio in the repeat runs, with a control signal flat, not every such curve was filed as active; the % refers to the signal ratio)
In short: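 Agonist activity was scored by beta-lactamase reporter fluorescence in stably transfected HEK293 cells exposed to compounds for 16 h at 37C and 5% CO2. Substrate loading took 2 h at room temperature.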

[19] = molecular target: Androgen receptor (Homo sapiens) (UniProt P10275); experiment: qHTS assay to identify small molecule agonists of the androgen receptor (AR) signaling pathway using the MDA cell line (AID 743040; further: nearly all actives have a fitted effect of over 20% in size)
In short: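 Agonist activity is measured as luciferase luminescence in human MDA-kb2 cells whose MMTV reporter responds to both AR and GR. Compounds in DMSO incubate 16 h at 37C, 0% CO2, and ONE-Glo is read after 30 min.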

[20] = molecular target: Androgen receptor (Homo sapiens) (UniProt P10275); experiment: qHTS assay to identify small molecule antagonists of the androgen receptor (AR) signaling pathway using the MDA cell line (AID 743042; further: nearly all actives have a fitted effect of over 55% in size)
In short: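 MDA-kb2 cells (human breast carcinoma, stably carrying an MMTV-luciferase reporter responsive to AR and GR) were plated at 3,000 cells/well and preincubated 5 hr at 37C, then given compound plus R1881 agonist for 16 h. ONE-Glo luminescence was read.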

Measured: Potency

Androgen receptor (Homo sapiens), sequence (P10275 whole entry, looked up): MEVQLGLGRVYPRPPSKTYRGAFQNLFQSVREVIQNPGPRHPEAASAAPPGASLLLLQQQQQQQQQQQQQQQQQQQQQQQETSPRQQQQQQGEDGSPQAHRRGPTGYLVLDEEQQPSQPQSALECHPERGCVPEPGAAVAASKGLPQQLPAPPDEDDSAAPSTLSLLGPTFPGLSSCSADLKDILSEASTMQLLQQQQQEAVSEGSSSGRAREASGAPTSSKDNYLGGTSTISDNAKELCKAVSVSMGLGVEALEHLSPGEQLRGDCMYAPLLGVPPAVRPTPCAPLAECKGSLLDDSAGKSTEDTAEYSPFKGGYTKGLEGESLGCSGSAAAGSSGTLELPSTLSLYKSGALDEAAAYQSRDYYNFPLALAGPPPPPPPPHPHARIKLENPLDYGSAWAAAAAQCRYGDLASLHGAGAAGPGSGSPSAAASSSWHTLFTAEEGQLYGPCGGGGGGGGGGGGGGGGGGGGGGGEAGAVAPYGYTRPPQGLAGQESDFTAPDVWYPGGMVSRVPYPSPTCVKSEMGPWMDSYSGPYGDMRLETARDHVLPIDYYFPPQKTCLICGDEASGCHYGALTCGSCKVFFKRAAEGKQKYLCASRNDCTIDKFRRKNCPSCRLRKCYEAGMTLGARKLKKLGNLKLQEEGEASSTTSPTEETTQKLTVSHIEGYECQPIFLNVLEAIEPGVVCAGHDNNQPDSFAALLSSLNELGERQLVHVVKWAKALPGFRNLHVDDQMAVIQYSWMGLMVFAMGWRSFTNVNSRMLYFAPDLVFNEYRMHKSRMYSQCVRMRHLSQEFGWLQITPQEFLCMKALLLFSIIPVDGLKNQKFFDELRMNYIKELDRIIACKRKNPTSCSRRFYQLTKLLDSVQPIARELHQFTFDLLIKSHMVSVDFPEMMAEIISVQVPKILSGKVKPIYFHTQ
Glucocorticoid receptor (Homo sapiens), sequence (P04150 whole entry, looked up): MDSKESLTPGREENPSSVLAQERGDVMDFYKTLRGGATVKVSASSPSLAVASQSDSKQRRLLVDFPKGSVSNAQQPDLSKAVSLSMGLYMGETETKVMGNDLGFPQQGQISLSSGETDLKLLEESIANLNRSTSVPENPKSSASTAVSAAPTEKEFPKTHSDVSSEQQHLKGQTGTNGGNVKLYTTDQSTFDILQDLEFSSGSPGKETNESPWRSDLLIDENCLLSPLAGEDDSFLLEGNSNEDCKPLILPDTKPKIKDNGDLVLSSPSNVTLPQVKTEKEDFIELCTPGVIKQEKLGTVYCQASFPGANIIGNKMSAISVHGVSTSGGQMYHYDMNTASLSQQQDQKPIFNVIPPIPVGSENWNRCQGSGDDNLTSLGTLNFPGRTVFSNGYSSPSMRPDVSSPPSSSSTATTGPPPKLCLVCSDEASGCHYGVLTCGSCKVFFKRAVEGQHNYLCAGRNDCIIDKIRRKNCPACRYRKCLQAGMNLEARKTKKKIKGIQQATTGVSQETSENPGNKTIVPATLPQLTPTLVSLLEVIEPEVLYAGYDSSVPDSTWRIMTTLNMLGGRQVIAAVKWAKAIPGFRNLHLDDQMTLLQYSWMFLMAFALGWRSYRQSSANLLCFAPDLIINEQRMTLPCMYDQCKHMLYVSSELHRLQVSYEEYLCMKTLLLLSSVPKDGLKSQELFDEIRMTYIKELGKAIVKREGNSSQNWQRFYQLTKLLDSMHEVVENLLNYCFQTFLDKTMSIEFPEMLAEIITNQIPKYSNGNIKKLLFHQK

CCCCCOC(=O)Nc1nc(=O)n([C@@H]2O[C@H](C)[C@@H](O)[C@H]2O)cc1F
inactive: [1] | [2] | [3] | [4] | [5] | [6] | [7] | [8] | [9] | [10] | [11] | [12] | [13] | [14]

CCCCC=O
inactive: [1] | [2] | [3] | [4] | [5] | [6] | [7] | [8] | [15] | [9] | [10] | [11] | [12] | [13] | [14]

C1C2OC2C2C1C1CC2C2OC12 (stereo not drawn)
inactive: [1] | [2] | [3] | [4] | [5] | [6] | [7] | [8] | [16] | [10] | [11] | [12] | [13] | [14]

CCO[Si](CCCN=C=O)(OCC)OCC
inactive: [1] | [2] | [3] | [4] | [5] | [6] | [7] | [8] | [9] | [10] | [11] | [12] | [13] | [14]

CCCCCCCCCCCCI
inactive: [1] | [2] | [3] | [4] | [5] | [6] | [7] | [8] | [15] | [9] | [13] | [14]
active: [10] 54.7 µM | [11] 7.73 µM | [12] 27.4 µM

O=[N+]([O-])c1ccc(CCO)cc1
inactive: [1] | [2] | [3] | [4] | [5] | [6] | [7] | [8] | [15] | [9] | [10] | [11] | [12] | [13] | [14]

CC(C)c1cccc(O)c1
inactive: [1] | [2] | [3] | [4] | [5] | [6] | [7] | [8] | [15] | [9] | [10] | [11] | [12] | [13] | [14]

O=[N+]([O-])c1ccc(Oc2ccc([N+](=O)[O-])cc2)cc1
inactive: [1] | [2] | [3] | [4] | [5] | [6] | [7] | [8] | [9] | [10] | [11] | [12] | [13] | [14]

CCCc1ccc(N)cc1
inactive: [1] | [2] | [3] | [4] | [5] | [6] | [7] | [8] | [9] | [10] | [11] | [12] | [13] | [14]

CC1=CC(=O)CCC1
inactive: [1] | [2] | [3] | [4] | [5] | [6] | [7] | [8] | [15] | [9] | [10] | [11] | [12] | [13] | [14]

Cc1ccc(N)cc1[N+](=O)[O-]
inactive: [1] | [2] | [3] | [4] | [5] | [6] | [7] | [8] | [15] | [10] | [11] | [12] | [13] | [17] | [18] | [19] | [14] | [20]
